# ARNT-TACC3 inh: ARNT/TACC3 interaction disruption; AID 623870; AlphaScreen His-ARNT PAS-B/GST-TACC3 binding, luminescence; TACC3 fragment carries E629A point mutation; actives 0.66% (n = 390,000); inhibition, % at 9.99 µM; Q9Y6A5;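 active = mean inhibition of replicates at least 50% and at least half of replicates each reaching 50%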;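 also: 0% = complete ARNT plus TACC3 wells and 100% = ARNT alone without TACC3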
# DAGLB inhibitor: blocks human DAGLB lipase activity | HEK293T DAGLB membrane lysate, EnzChek fluorogenic substrate | inhibition, % at 5.17 µM | actives 0.059% (n = 340,000) | AID 504411 | Q8NCG7; in the data active = inhibition above about 34%;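 also: 0% = enzyme with vehicle and 100% = wells lacking enzyme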
# Target sequence (Q8NCG7 whole entry, looked up): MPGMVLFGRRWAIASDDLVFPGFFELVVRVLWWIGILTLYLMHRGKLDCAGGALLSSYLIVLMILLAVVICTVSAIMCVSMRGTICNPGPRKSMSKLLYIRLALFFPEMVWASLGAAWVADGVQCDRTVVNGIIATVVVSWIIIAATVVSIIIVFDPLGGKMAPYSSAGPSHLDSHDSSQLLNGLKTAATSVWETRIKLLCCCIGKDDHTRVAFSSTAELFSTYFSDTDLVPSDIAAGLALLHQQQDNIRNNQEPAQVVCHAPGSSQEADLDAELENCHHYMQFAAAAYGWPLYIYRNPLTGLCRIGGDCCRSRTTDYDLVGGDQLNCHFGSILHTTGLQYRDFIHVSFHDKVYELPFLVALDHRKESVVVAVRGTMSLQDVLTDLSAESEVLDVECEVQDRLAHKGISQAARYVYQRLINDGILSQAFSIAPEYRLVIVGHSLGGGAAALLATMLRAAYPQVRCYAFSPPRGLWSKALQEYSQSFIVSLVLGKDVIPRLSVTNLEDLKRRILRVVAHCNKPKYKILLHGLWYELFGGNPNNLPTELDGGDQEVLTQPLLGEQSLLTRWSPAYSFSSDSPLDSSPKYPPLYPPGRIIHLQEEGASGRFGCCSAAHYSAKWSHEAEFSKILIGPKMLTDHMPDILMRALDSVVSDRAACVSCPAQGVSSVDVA
# Neddyl block: cullin neddylation inhibition | actives 0.58% (n = 360,000) | TR-FRET cullin neddylation, biochemical | inhibition, % at 25 µM | P61081+Q13564; in the data active = inhibition above about 36%
# NadD block: blocks S. aureus nicotinate mononucleotide adenylyltransferase | purified NadD enzyme, colorimetric absorbance read-out | inhibition, % at 20 µM | actives 0.78% (n = 360,000) | AID 602399; in the data active = inhibition above about 26%
# HGIII-sPLA2 inh: Inhibits HGIII-sPLA2 liposome hydrolysis, primary screen | AID 743126 | QFRET BODIPY PC-A2 liposome hydrolysis, fluorescence | actives 0.56% (n = 370,000) | Q9NZ20 | inhibition, % at 12.2 µM;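 active = inhibition above mean plus 3 SD of compounds lying within the high and low control bounds, cut at about 19% in these data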;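 also: 0% = median of test compound wells and 100% = no enzyme DMSO wells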
# NadD inh conf: NadD (S. aureus) inhibition, single concentration confirmation | shares compounds with NadD block | purified S. aureus NadD, colorimetric enzyme assay | inhibition, % at 20 µM | actives 13% (n = 2,000) | AID 624309; in the data active = inhibition mostly above about 42%, no sharp cut-off; inactive = mostly below about 42%
# Numbers without * were called inactive; . = not tested or not shown. This is a sample that favours compounds with a hit; in the whole collection about 2% have one here.
SMILES,ARNT-TACC3 inh,DAGLB inhibitor,Neddyl block,NadD block,HGIII-sPLA2 inh,NadD inh conf
Cc1cccc(N2CCN(c3ccc4cc(S(=O)(=O)N5CCCCC5)ccc4n3)CC2)c1C,4,-3,-254,29*,4,21
N/C(COc1ccc(Cl)cc1)=N\NS(=O)(=O)c1ccccc1,-2,3,7,-2,-5,.
CCN(CC)c1nc2c3c(nc4c(c3c1C#N)CC(=O)N4c1ccc(Cl)cc1)NC(C)=N2,-3,15,19,45*,3,27
CCNC(=O)C[C@@H]1CC[C@@H]2[C@H](COc3ccc(NC(=O)c4cc(C)on4)cc3C(=O)N2C)O1,0,.,.,.,.,.
CN(C)C(=O)C[C@H]1CC[C@@H]2[C@H](COC[C@@H](O)CN2C(=O)C2CC2)O1,-5,.,.,.,.,.
Cc1cc(C)n2nc(-c3ccsc3-n3c(C)ccc3C)cc2n1,-8,-1,0,39*,0,14
CCCN1C[C@@H](C)[C@H](OC)CN(C)C(=O)c2cc(NC(=O)C3CC3)ccc2OC[C@@H]1C,-7,.,.,.,.,.
O=C(CN1CCOCC1)Nc1ccc(Oc2ccc(NC(=O)CN3CCOCC3)cc2)cc1,-12,-1,-1,9,1,.
O=C(CSc1nnc(-c2ccc3c(c2)OCO3)o1)Nc1ncc(C(F)(F)F)cc1Cl,1,-1,-30,34*,-5,5
c1nc(NCc2ccc3c(c2)OCO3)c2cc(-c3ccc4c(c3)OCCO4)ccc2n1,3,0,34,15,-16,.
Oc1ccc(C[C@H]2CN([C@@H](Cc3ccc(O)cc3)CN3CCC[C@@H]3CN3C(=S)NC[C@@H]3Cc3ccccc3)C(=S)N2CC2CCCCCC2)cc1,.,.,9,47*,-2,27
COc1ccc(NS(=O)(=O)c2cc([N+](=O)[O-])ccc2N/N=C\c2c(C)[nH]c3ccccc23)cc1,-1,0,-16,27,-10,.
O=C(N/N=C/c1ccc([N+](=O)[O-])o1)c1cc(-c2cccc(Br)c2)nc2ccccc12,.,4,-12,72*,-1,3
CCOC(=O)/C=c1\s/c(=C\c2c(OCC)ccc3ccccc23)c(=O)n1CC(=O)NCC1CCCO1 (configuration not stated),7,-4,10,-10,-25,.
CCOc1ccc(C2=C(C=Nc3c(C)n(C)n(-c4ccccc4)c3=O)C(c3ccc(F)cc3)c3ccccc3O2)cc1 (configuration not stated),-3,-3,4,46*,.,14
C=CCc1c(C)[nH]c(=S)c(C#N)c1C,4,0,-33,34*,2,24
CC(C)NC(=O)Nc1ccc2c(c1)C(=O)N([C@H](C)CO)C[C@@H](C)[C@H](CN(C)Cc1ccncc1)OCCCC[C@@H](C)O2,7,.,.,.,.,.
COc1ccccc1N1CCN(c2nc3ccccc3nc2C(C#N)C(=O)OC(C)C)CC1 (configuration not stated),9,-5,3,37*,1,6
N#C/C(=C/c1cn(-c2ccccc2)nc1-c1cccc(S(=O)(=O)N2CCCC2)c1)C(=O)NCc1ccco1,.,3,8,46*,4,49*
Cc1nc2c(c(=O)n1CCC1=CCCCC1)c1nc3ccccc3nc1n2/N=C/c1ccccc1,-6,-2,19,8,.,.
COc1cccc(Nc2nc(-c3sc(NC(=O)c4ccco4)nc3C)cs2)c1,-2,3,-41,30*,3,42*
CO[C@H]1CN(C)C(=O)c2ccc(NC(=O)c3ccccc3F)cc2OC[C@@H](C)N(C(C)=O)C[C@@H]1C,-1,.,.,.,.,.
O=C(OC1CCCCC1)c1cc2ccccc2oc1=O,-1,-3,-9,-8,-5,.
CCNC(=O)COC(=O)C1C(C(=O)OCC)=C(C)NC(C)=C1C(=O)OCC,-7,2,29,3,1,.
OC[C@@H]1[C@H](c2ccc(C3=CCCC3)cc2)[C@H]2CN(CCC(F)(F)F)CCCCN12,16,.,.,.,.,.
SMILES,ARNT-TACC3 inh,DAGLB inhibitor,Neddyl block,NadD block,HGIII-sPLA2 inh,NadD inh conf
COc1ccc(-c2csc(/C(C#N)=C\c3ccc(O)c([N+](=O)[O-])c3)n2)cc1OC,5,12,-63,27*,0,11
CCN1CCN(Cc2ccc(NC(=O)c3cc(NC(=O)c4cncc(-c5cccs5)c4)cc(OC)c3)cc2C(F)(F)F)CC1,.,0,2,34*,-11,11
O=C(NNC(=S)NC(=O)c1cccnc1)c1ccc(F)cc1,28,-1,31,-3,7,.
O=C1CC(c2ccccc2Oc2cccc(Cl)c2)C(n2cncn2)C(=O)C1C1NCCc2ccccc21 (configuration not stated),-2,3,4,10,-35,.
O=C(O)c1ccccc1NS(=O)(=O)c1ccc(NN=Cc2cccc(Cl)c2)c([N+](=O)[O-])c1,5,17,-23,31*,-18,11
O=C(Nc1ccc(N2CCCCCC2)cc1)c1ccccc1Cl,-11,0,-5,11,16,.
C[C@H](CO)N1C[C@H](C)[C@H](CN(C)C(=O)Nc2ccccc2)Oc2cc(C#C[C@@H](C)O)ccc2S1(=O)=O,4,.,.,.,.,.
O=C(N=Nc1c(O)[nH]c2ccc([N+](=O)[O-])cc12)c1ccccc1Cl,-5,5,-33,-3,-2,.
O=C(NCc1cccs1)c1cc(-c2ccccc2)on1,-7,-14,4,-2,-3,.
COC/C=C/C1=CC2=CC(=O)C(C)(OC(=O)c3cnc4ccccc4n3)C(=O)C2=CN1c1ccc(OC)cc1 (configuration not stated),-2,14,-51,33*,-5,29
O=C1CC(/C=C/c2ccccn2)=Nc2ccccc2N1,9,1,4,1,-10,.
Cc1noc(C)c1S(=O)(=O)Nc1ccc2c(c1)C(=O)N([C@@H](C)CO)C[C@H](C)[C@@H](CN(C)S(=O)(=O)c1ccccc1)OCCCC[C@@H](C)O2,-5,.,.,.,.,.
C[C@@H]1CN([C@H](C)CO)C(=O)c2cc(NS(=O)(=O)c3ccccc3)ccc2O[C@@H]1CN(C)C(=O)Nc1ccc2c(c1)OCO2,-2,.,.,.,.,.
Cc1ccsc1/C=C/C1=Cc2c(sc(NC(=O)CSc3n[nH]c(N)n3)c2C#N)C(C)(C)C1,11,13,4,64*,-4,42
Cc1ccc(-c2cnc3c(c2)C(=O)N([C@@H](C)CO)C[C@H](C)[C@H](CN(C)C(=O)c2ccc(F)cc2)O3)cc1,-3,.,.,.,.,.
CC(=O)Oc1ccc(-c2csc(Nc3ccc(S(N)(=O)=O)cc3)n2)cc1,1,1,-39,-2,-25,.
O=C1C(Cc2ccccc2)Nc2ncnc(N3CCN(c4ccccc4)CC3)c2N1Cc1ccc(Br)cc1 (configuration not stated),-4,-6,-5,42*,1,11
C[C@H](CO)N1C[C@H](C)[C@H](CN(C)Cc2ccncc2)Oc2cc(C3=CCCC3)ccc2S1(=O)=O,10,.,.,.,.,.
C/C(=N\NC(=O)CCCNc1ccccc1)c1ccncc1,4,-3,0,-6,5,.

# High-throughput results (PubChem BioAssay)
